Measurements from PubChem BioAssay AID463173 (ICCB-Longwood Screening Facility, Harvard Medical School, 2010).
In all, about 52,000 compounds went through this assay and about 4,300 (8.3%) were called active. The entries come from a sample that favours actives as a whole. Unmarked numbers belong to inactive results. Cut-off read from the data, not from the text of the source: active = survival mostly below about 52% (no sharp cut-off); inactive = mostly above about 56%.

Each compound was assayed on DeltatarO mutant (assay: growth inhibition of S. aureus wild type versus tarO mutant, primary screen, teichoic acid synthesis inhibitors, RN4220, OD600 (AID 463173)). Settings: OD600, 18 h, hits give low values, screened at 18.75 µg/mL (by protocol).

Structure (SMILES)	survival
Cc1ccc(S(=O)(=O)N2CCc3cc(C(=O)Nc4ccc(C(F)(F)F)cc4)ccc32)cc1	63%
Cc1cc(C)c2oc(-c3cccc(NC(=O)c4ccc(-c5cccc([N+](=O)[O-])c5)o4)c3)nc2c1	75%
CCN(CC)CCNC(=O)c1c(C)oc2ncnc(N3CCOCC3)c12	130%
CSc1ccc(CNC(=O)c2cc3cc(S(=O)(=O)N4CCCCC4)ccc3n2C)cc1	95%
CCOC(=O)c1ccc(NC(=O)C(=O)NCc2ccco2)cc1	63%
Cc1cc(C)cc(NC(=O)CSc2nc(-c3ccccc3)c3cc(F)ccc3n2)c1	87%
Cc1ccc2nc(-c3ccccn3)c(Nc3ccc(F)cc3)n2c1	10% (active)
CC(C)CC(C(N)=O)N1C(=O)c2ccccc2C1=O (centres undefined)	84%
CCCNC(=O)c1cc2n(n1)CCCN(Cc1ccc(C)cc1)C2=O	131%
Cc1cc(C)cc(NC(=O)CCc2c(C)nc3c4cccnc4nn3c2C)c1	99%
CCOC(=O)c1cc(-c2ccc(F)cc2)n(CC(=O)NC2CCCCCC2)c1C	76%
O=C(CSc1cn(CCNC(=O)c2c(F)cccc2F)c2ccccc12)Nc1ccc(F)cc1	128%
CCC1CN(C(=O)N2CCC(C(=O)NCCc3ccc(OC)c(OC)c3)CC2)c2ccccc2O1 (centres undefined)	74%
Cc1ccc(-c2nnc(Nc3ccccc3O)c3ccccc23)cc1	49% (active)
CC(=O)Nc1ccc(S(=O)(=O)NC2(C(F)(F)F)C(=O)Nc3c2c(=O)[nH]c(=O)n3-c2cccc(Cl)c2)cc1 (centres undefined)	84%
Cc1cc(C)n2c(Nc3ccccc3)c(-c3ccccc3)nc2n1	72%
COc1ccc(NC(=O)C(NC(=O)Cc2cccs2)c2ccc(OC)cc2)cc1 (centres undefined)	137%
COc1ccc(C(=O)Nc2ccc(C(=O)OCc3cc(=O)n4nc(C5CC5)sc4n3)cc2)cc1	-1% (active)
Cc1ccc(CSC2=Nc3ccccc3C3=NC(CCC(=O)N4CCN(c5ccccc5)CC4)C(=O)N23)cc1 (centres undefined)	85%
Cc1ccc2c(=O)cc(C(=O)Nc3ccc(S(=O)(=O)N4CCC(C)CC4)cc3)oc2c1C	60%
CCOc1cc(C2c3c(-c4ccccc4O)n[nH]c3C(=O)N2CCc2ccccc2)ccc1O (centres undefined)	29% (active)

Structure (SMILES)	survival
COc1ccc(C)cc1NC(=O)c1c(C(=O)Nc2cccc(C)c2C)sc2nc(C)cc(=O)n12	61% (active)
CCOCCc1nn2c(=O)cc(COC(=O)C(CC)c3ccccc3)nc2s1 (centres undefined)	55%
Cc1ccc(CNc2nc3ccccc3n3c(C)nnc23)cc1	88%
OP(Oc1ccccc1)(Oc1ccccc1)=P(O)(Oc1ccccc1)Oc1ccccc1	97%
CCc1ccc(S(=O)(=O)c2nnn3c2nc(NCc2ccccc2)c2cc(Cl)ccc23)cc1	86%
CCOc1ccc(NC(=O)CSc2nnc(-c3ccc(OCC)cc3)o2)cc1	94%
Cc1cccn2c(Nc3ccccc3)c(-c3ccc(N4CCOCC4)cc3)nc12	113%
Cc1ccc(Cl)c2c1N[C@@H](c1ccc(C(=O)O)cc1)[C@H]1CC=C[C@@H]21	-10% (active)
Cc1ccc(Nc2c(-c3cccs3)nc3nc(C)cc(C)n23)cc1	15% (active)
Cc1cc(NC(=O)C(C)(C)Oc2ccc(Cl)cc2)cc(-c2nc3ncccc3o2)c1O	82%
Cc1ccc(C)c(N2CCN(CCCNC(=O)c3ccc4nc(N5CCCCC5)sc4c3)CC2)c1	71%
COc1ccc(OC)c(CCNC(=O)CCn2c(=O)c3cccn3c3cccnc32)c1	84%
CCOc1ccc(NC(=O)CSc2ncc3c(n2)-c2ccc(Cl)cc2N(Cc2ccccc2)S3(=O)=O)cc1	99%
CCCSc1oc(-c2cccs2)nc1S(=O)(=O)c1ccc(Cl)cc1	65%
COc1cccc(NC(=O)CSc2nc3ccc(NC(=O)c4ccco4)cc3s2)c1	77%
Cn1c(=O)c2c(nc(SCC(=O)Nc3ccccc3F)n2Cc2ccc(Cl)cc2)n(C)c1=O	80%
Cc1c(C(=O)Nc2ccc(F)cc2)sc2nc[nH]c(=O)c12	122%
O=C(NC1CCCCCC1)C1CCN(C(=O)N2CCOc3ccc(Cl)cc32)CC1	46% (active)
O=C(O)CSc1c2c(nc3cc(C(=O)Nc4ccc(F)c(Cl)c4)ccc13)CCC2	88%
NC(=O)N/N=C/c1ccc(-c2ccc(Cl)cc2)o1	87%
CCOC(=O)c1cc(-c2ccccc2)n(-c2cccc(C(=O)Nc3ccc(OCC)cc3)c2)c1C	37% (active)

Structure (SMILES)	survival
O=C(/C=C/c1ccccc1)Nc1ccccc1N1CCN(c2ccccc2)CC1	106%
CCc1ccc2oc(-c3cccc(NC(=O)C(C)(C)Oc4ccc(Br)cc4)c3)nc2c1	36% (active)
CCc1ccc2oc(-c3cc(NC(=O)c4cccnc4)cc(C)c3O)nc2c1	65%
CCC(C(=O)NCc1ccccc1Cl)n1nc(C)c2sc3ccccc3c2c1=O (centres undefined)	103%
CC(=O)Nc1ccccc1-c1nc2ccccc2n(CC(=O)c2ccc(Br)cc2)c1=O	76%
Cc1ccc(N2CC(NC(=O)CCc3ccccc3)CC2=O)cc1C (centres undefined)	101%
Cc1ccc(CNC(=O)CN(c2ccc(Cl)cc2Cl)S(=O)(=O)c2ccccc2)cc1	47%
Cc1ccc(CNc2ccc(-c3nc(-c4cccnc4)no3)cc2[N+](=O)[O-])cc1	75%
O=c1cc(Nc2cccc(Br)c2)[nH]c(=O)[nH]1	68%
Cc1ccc2oc(=O)c3cnn(CC(=O)Nc4cccc(C(F)(F)F)c4)c3c2c1	87%
CSc1ccc(C2c3c(oc4cc(C)cc(C)c4c3=O)C(=O)N2Cc2ccco2)cc1 (centres undefined)	57%
O=C(CNS(=O)(=O)c1cccs1)N1CCN(c2ccccc2F)CC1	51%
Cc1nn(-c2ccccc2)c(-n2cccc2)c1C(=O)NCCCN1CCN(c2ccccc2F)CC1	63%
COc1cccc(CNc2ncnc3onc(C)c23)c1	125%
Cc1cc(=O)n(Cc2c(F)cccc2Cl)c2c1c(C)nn2C	81%
Cn1c(=O)n(C)c2cc(N3CCOCC3)c(NS(=O)(=O)c3ccc(Cl)cc3)cc21	75%
CC1CCCCN1C(=O)c1cccc(C(=O)N2CCCCC2C)c1 (centres undefined)	80%
CCOc1ccccc1NC(=O)c1c(NC(=O)c2ccccc2C)sc2c1CCC(C)C2 (centres undefined)	65%
Cc1ccc2oc(-c3cccc(NC(=O)c4cccc5c(Br)cccc45)c3)nc2c1	153%
Cc1ccc(Cl)cc1NC(=O)CCCn1c(=O)c2cccn2c2cccnc21	100%
CCOc1ccc(OCC)c(S(=O)(=O)n2cnc3cc(C)c(C)cc32)c1	104%

Structure (SMILES)	survival
Cc1ccc(NCc2cccn2-c2nnc(N3CCC(C(=O)NCc4ccc(OC(C)C)cc4)CC3)s2)cc1	69%
CCN(c1ccccc1)S(=O)(=O)c1nnc(NC(=O)COc2ccccc2F)s1	31% (active)
c1ccc(C2SCCN2c2ccccc2)cc1 (centres undefined)	97%
CCOc1ccc(-n2c(=O)c3c(C)c(C)sc3n(Cc3ccccc3C)c2=O)cc1	85%
CCc1cccc(NC(=O)CSc2n[nH]c(-c3ccccc3Cl)n2)c1	66%
N#C/C(=C\c1ccc(-c2ccc(C(=O)O)cc2)o1)c1nc2ccccc2[nH]1	77%
CCS(=O)(=O)N1CCN(S(=O)(=O)c2ccc(Cl)cc2)CC1	88%
CC(C)(C)C(=O)N1c2ccccc2CCc2ccccc21	84%
CN(C)c1ccc(NC(=O)CN2CCN(CC(=O)Nc3ccc(Br)cc3)CC2)cc1	80%
CCc1nc(C)cn1S(=O)(=O)c1ccc(Cl)c(Cl)c1OC	71%
COc1ccc(OCCCCn2c(-c3ccc(Cl)cc3)nc3ccccc3c2=O)cc1	34% (active)
Cc1cccc(NC(=O)C2CCC(CNS(=O)(=O)c3ccc(Br)s3)CC2)c1 (centres undefined)	52% (active)
Cc1cc(C)cc(NS(=O)(=O)c2ccc3[nH]cc(C(=O)N4CCCCCC4)c(=O)c3c2)c1	85%
COc1ccc(NC(=O)c2ccc(CN3C(=O)CCn4nc(C)cc43)cc2)c(OC)c1	99%
CC(C)n1c(SCc2ccccc2)nnc1C1CCCN(CC(N)=O)C1 (centres undefined)	96%
COc1ccc2oc(=O)c(C(=O)Nc3ccc(O)cc3)cc2c1	98%
CC1CCC(NC(=O)c2ccc3c(c2)N(Cc2cccc(Cl)c2)C(=O)c2ccccc2S3=O)CC1 (centres undefined)	25% (active)
O=C(O)c1cc(-c2ccccc2)nn1Cc1ccccc1	73%
Cc1cc(-c2nc3ncccc3o2)ccc1NC(=O)c1ccccc1Br	27% (active)
Cc1ccc(Cn2c(CNC(=O)CCc3ccccc3)nc3cccnc32)cc1	97%
COc1cc(/C=C/c2nc(C#N)c(N3CCCCCC3)o2)cc(OC)c1OC	85%
